D1 PAM: Potentiators of Human D1 Dopamine Receptor: qHTS. potentiation, % at 10 µM. AID 504651, 2011. actives 0.036% (n = 360,000). HEK293 TREx D1 cells, calcium flux, dopamine EC20 potentiation. D(1A) dopamine receptor (Homo sapiens), P21728; in the data active = potentiation above about 30%
Target sequence (P21728 whole entry, looked up): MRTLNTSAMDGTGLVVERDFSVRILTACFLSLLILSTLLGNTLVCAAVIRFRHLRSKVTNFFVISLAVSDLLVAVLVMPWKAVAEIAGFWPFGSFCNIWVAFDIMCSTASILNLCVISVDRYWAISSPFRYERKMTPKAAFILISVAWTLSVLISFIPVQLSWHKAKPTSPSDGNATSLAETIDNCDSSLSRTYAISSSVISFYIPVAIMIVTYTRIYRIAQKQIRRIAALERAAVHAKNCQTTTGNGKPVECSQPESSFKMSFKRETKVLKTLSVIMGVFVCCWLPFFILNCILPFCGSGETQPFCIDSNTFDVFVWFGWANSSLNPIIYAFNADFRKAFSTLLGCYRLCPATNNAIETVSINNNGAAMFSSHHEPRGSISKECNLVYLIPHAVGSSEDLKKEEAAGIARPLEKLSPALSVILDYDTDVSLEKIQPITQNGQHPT
D1 antag: Antagonist of Human D 1 Dopamine Receptor: qHTS. D(1A) dopamine receptor (Homo sapiens), P21728. HEK293 TREx D1 cells, calcium flux, dopamine EC80; hits give low values. activity change, negative = inhibition, % at 10 µM. actives 3.2% (n = 360,000). AID 504652, 2011; in the data active = activity change below about -30%
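Inducible Hek293 Trex D1 cells (tetracycline, overnight, 30 C). Calcium dye 30–90 min RT. Antagonist mode: EC80 dopamine added after 180 s compound read.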
D3 ag: qHTS of D3 Dopamine Receptor Agonist: qHTS; D(3) dopamine receptor (Homo sapiens), P35462; D3R DiscoveRx beta-arrestin cells, luminescence, 90 min; max activation, %; actives 0.58% (n = 410,000); in the data active = max activation above about 30%
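Agonist mode: compounds and dopamine controls were applied to plated cells for 90 min at 37 degrees C after an overnight attachment at 1500 cells/well. Luminescent read-out followed 30 - 60 minutes at room temperature with DiscoveRx detection reagent.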
DRD3 antagonist: qHTS of D3 Dopamine Receptor Antagonist: qHTS | D3R cells, DiscoveRx beta-arrestin luminescence, antagonist mode; hits give low values | D(3) dopamine receptor (Homo sapiens), P35462 | max response, negative = inhibition, % | AID 652054, 2013 | actives 2.5% (n = 360,000); in the data active = max response below about -50%
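Cells plated overnight at 1500 cells/well, then exposed to library compounds with dopamine controls for 90 minutes at 37 degrees C. DiscoveRx reagent added for 30–60 minutes at room temperature; luminescence read, quantitative HTS format.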
D1 ag: Allosteric Agonists of the Human D1 Dopamine Receptor: qHTS | D(1A) dopamine receptor (Homo sapiens), P21728 | HEK293 T-REx D1 cells, calcium flux, agonist mode | activation, % at 2 µM | actives 1% (n = 360,000); in the data active = activation above about 30%
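Inducible HEK293 T-REx D1 cells, force-coupled to calcium signalling, were plated at 4000 cells/well with tetracycline and held overnight at 30 C. After no-wash calcium dye loading, compound-evoked calcium rise over 180 s flagged agonists.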
A number is an active result. Rows were chosen to be rich in hits. Some 6.1% of all compounds tested hit in one or more screens of this group.

What do the screens show for `CC(CCc1ccccc1)NS(=O)(=O)c1ccccc1` (centres undefined)?
D1 PAM: inactive; D1 antag: -36.7; D3 ag: inactive; DRD3 antagonist: inactive; D1 ag: inactive

How did O=[N+]([O-])c1ccc(N2CCN(Cc3cccc([N+](=O)[O-])c3)CC2)cc1 do in these assays?
D1 PAM: inactive; D1 antag: -40; D3 ag: inactive; DRD3 antagonist: inactive; D1 ag: inactive

What do the screens show for `Cc1cc(NC(=O)COC(=O)C2CC(=O)N(c3ccccc3)C2)no1` (centres undefined)?
D1 PAM: inactive; D1 antag: inactive; D3 ag: inactive; DRD3 antagonist: inactive; D1 ag: inactive

Results for O=C(NCc1ccc(F)cc1)C1CCN(C(=O)c2ccc(-n3ccc4ccccc43)s2)CC1 ?
D1 PAM: inactive; D1 antag: -31.4; D3 ag: inactive; D1 ag: inactive

How did COc1ccc(-n2nc([N+](=O)[O-])c(=NC3CCN(Cc4ccccc4)CC3)n2O)cc1 do in these assays?
D1 PAM: inactive; D1 antag: inactive; D3 ag: inactive; DRD3 antagonist: -50.7; D1 ag: inactive

Results for COc1cc(CN2CCCC(C(=O)c3ccc(C(C)(C)C)cc3)C2)cc(OC)c1O (centres undefined) ?
D1 PAM: inactive; D1 antag: inactive; D3 ag: inactive; DRD3 antagonist: -59; D1 ag: inactive

Results for CC(C)c1nc(SCC(=O)Nc2ccc(N3CCOCC3)cc2)c2ccccc2n1 ?
D1 PAM: inactive; D1 antag: inactive; D3 ag: inactive; DRD3 antagonist: inactive; D1 ag: inactive

Results for COc1ccc(NC(=O)CNC(=O)C23CC4CC(CC(C4)C2)C3)c(OC)c1 ?
D1 PAM: inactive; D1 antag: inactive; D3 ag: inactive; DRD3 antagonist: inactive; D1 ag: inactive

Results for O=C(COC(=O)c1cc(S(=O)(=O)N2CCCCC2)ccc1N1CCOCC1)NC1CCS(=O)(=O)C1 (centres undefined) ?
D1 PAM: inactive; D1 antag: inactive; D3 ag: inactive; DRD3 antagonist: inactive; D1 ag: inactive

How did CCOc1ccc(N2CC(c3nc4ccccc4n3Cc3cccc(C)c3)CC2=O)cc1 (centres undefined) do in these assays?
D1 PAM: inactive; D1 antag: inactive; D3 ag: inactive; D1 ag: inactive

Results for O=c1[nH][nH]c(C(F)(F)F)c1C=Nc1ccccc1Cl ?
D1 PAM: inactive; D1 antag: inactive; D3 ag: inactive; DRD3 antagonist: inconclusive; D1 ag: inactive

What do the screens show for `COc1ccc(Sc2nnc(Cc3ccccc3)c3ccccc23)cc1`?
D1 PAM: inactive; D1 antag: inactive; D3 ag: inactive; DRD3 antagonist: inconclusive; D1 ag: inactive

How did O=C1CN(C(=O)c2ccc(S(=O)(=O)N3CCCC3)cc2)C(c2ccc(F)cc2)c2cc(F)ccc2N1 (centres undefined) do in these assays?
D1 PAM: inactive; D1 antag: inactive; D3 ag: inactive; D1 ag: inactive

How did O=C(COc1ccc(Cl)cc1Cl)Nc1nnc(C2=COCCO2)o1 do in these assays?
D1 PAM: inactive; D1 antag: -69; D3 ag: inactive; DRD3 antagonist: inactive; D1 ag: inactive

Results for O=C(NCc1ccc(F)cc1)c1cc(C2CCCCN2S(=O)(=O)Cc2ccccc2)on1 (centres undefined) ?
D3 ag: inactive; DRD3 antagonist: -99

What do the screens show for `O=C(CCC(=O)N1CCCC1)Nc1ccc(Cl)c(Cl)c1`?
D1 PAM: inactive; D1 antag: -33; D3 ag: inactive; DRD3 antagonist: inactive; D1 ag: inactive

Results for O=C(c1ccccc1)c1cccn1CC(=O)N1CCc2ccccc2C1 ?
D1 PAM: inactive; D1 antag: inactive; D3 ag: inactive; DRD3 antagonist: -54.0; D1 ag: inactive

How did O=c1c2cc3c(cc2[nH]c(=S)n1CCN1CCOCC1)OCO3 do in these assays?
D1 PAM: inactive; D1 antag: -50; D3 ag: inactive; DRD3 antagonist: inactive; D1 ag: inactive

How did COc1ccc(COc2ncnc3ccc(Br)cc23)cc1F do in these assays?
D1 PAM: 32; D1 antag: inactive; D3 ag: inactive; DRD3 antagonist: inactive; D1 ag: inactive

How did COc1ccc(C(=O)NC2CC3CCCC(C2)N3CC(C)C)cc1 (centres undefined) do in these assays?
D1 PAM: inactive; D1 antag: inactive; D3 ag: inactive; DRD3 antagonist: inactive; D1 ag: inactive

Results for OCCNCCCOc1ccc(Cl)cc1Br ?
D1 PAM: inactive; D1 antag: inactive; D3 ag: inactive; DRD3 antagonist: -64; D1 ag: inactive

What do the screens show for `CS(=O)(=O)N1CCc2cc(S(=O)(=O)NCc3ccccc3Cl)ccc21`?
D1 PAM: inactive; D1 antag: -100.6; D3 ag: inactive; D1 ag: inactive

What do the screens show for `CC(Oc1ccc(Cl)cc1Cl)c1ccnc(N)n1` (centres undefined)?
D1 PAM: inactive; D1 antag: inactive; D3 ag: inactive; DRD3 antagonist: inactive; D1 ag: inactive

How did O=C(CN1C(=O)c2ccccc2C1=O)N1CCN(C(=O)c2ccco2)CC1 do in these assays?
D1 PAM: inactive; D1 antag: inactive; D3 ag: inactive; DRD3 antagonist: inactive; D1 ag: inactive

How did COc1cc(C(=O)Nc2nonc2-c2ccc(Cl)cc2)cc(OC)c1OC do in these assays?
D1 PAM: inactive; D1 antag: inactive; D3 ag: inactive; D1 ag: 30.2

Results for COc1ccc(CC2(CO)CCN(Cc3cnc(-c4ccccc4C)nc3)CC2)cc1 ?
D1 PAM: inactive; D1 antag: inactive; D3 ag: inactive; DRD3 antagonist: inactive; D1 ag: inactive

What do the screens show for `C[C@@H]1C[C@@H]2OC(=O)[C@]3(C)[C@H]2[C@@H](OC3(C)O)[C@]2(C)C(=O)C=C[C@H]12` (some centres undefined)?
D1 PAM: inactive; D1 antag: -36.8; D3 ag: inactive; DRD3 antagonist: -53.2; D1 ag: inactive

What do the screens show for `Cc1ccc(C(=O)NC(=S)NCc2ccccc2)cc1Br`?
D3 ag: inactive; DRD3 antagonist: inactive

What do the screens show for `O=C(NC(c1ccccc1)c1ccc2ccccc2n1)C1CCN(Cc2cccc(C(F)(F)F)c2)CC1` (centres undefined)?
D3 ag: inactive; DRD3 antagonist: -63

What do the screens show for `CCOC(=O)C1=C(CN2CCN(c3cc(C)ccc3C)CC2)NC(=O)NC1c1ccc(Cl)cc1` (centres undefined)?
D1 PAM: inactive; D1 antag: inactive; D3 ag: inactive; D1 ag: inactive

Results for CC(C)C(=O)Nc1ccc(C(=O)Nc2ccc(Br)cc2F)cc1 ?
D1 PAM: inactive; D1 antag: inactive; D3 ag: inactive; DRD3 antagonist: inactive; D1 ag: inactive

How did CCC(=O)OC(OP(=O)(CCCCc1ccccc1)CC(=O)N1C[C@H](C2CCCCC2)C[C@H]1C(=O)O)C(C)C (some centres undefined) do in these assays?
D3 ag: inactive

Source: PubChem BioAssay
